The structures appear in SMILES notation. Results filed as inconclusive are left out. Values without a mark were called inactive. Calls of active or inactive are those of the source. Calls follow the shape of the dose curve; as a rule, active = well fitted curve in the direction sought with a large enough effect; inconclusive = small, poorly fitted or top-dose-only effect, or another doubt; inactive = no such curve, though single readings can be large; an effect the other way counts as inactive or inconclusive.

The test system of experiment [1] is NIH3T3. Put plainly: qHTS assay to identify novel small-molecules to repurpose for Merkel cell carcinoma treatment (AID 1296009). Also: nearly all actives have a fitted effect of over 60% in size. Conditions: MCC and control cell lines, CellTiter-Glo viability, 72 h; at 44.8 µM (top of the series) unless noted. In a few lines:
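qHTS format: cells treated with library compounds in DMSO across 8 (NPC) or 11 (MIPE) concentrations. Readout after 72 hr at 37 degree celsius was CellTiter-Glo luminescence.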
Background: In qHTS, concentration-response curves come from the screen itself.

The subject of experiment [2] is C33A. Kind of experiment: Primary qHTS to identify gynecologic anti-cancer compounds using libraries of approved drugs and bioactive compounds (AID 1345084). Also: % is scaled to controls: 0 for no effect and ±100 for the full control effect; nearly all actives have a fitted effect of over 55% in size. To be noted: Gynecologic cancer cell panel viability, ATPlite luminescence, 48 h; series mostly up to 57.5 µM. In a few lines: (§1)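 Cell viability after 48 h drug treatment, ATPlite luminescence readout; five doses.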

For experiment [3], the system named is CAOV3. The description is as above. Conditions: Gynecologic cancer cell panel viability, ATPlite luminescence, 48 h; series mostly up to 57.5 µM. In a few lines:
as §1

Experiment [4] concerns CASKI. The description is as above. To be noted: Gynecologic cancer cell panel viability, ATPlite luminescence, 48 h; series mostly up to 57.5 µM. In outline:
as §1
On the technique in general: In ATP-based viability assays light output follows the ATP content of the culture.

Experiment [5] concerns Es-2. The description is as above. To be noted: Gynecologic cancer cell panel viability, ATPlite luminescence, 48 h; series mostly up to 57.5 µM. In a few lines: as §1
In experiment [6] the test system is HeLa. The experiment is described as above. Conditions: Gynecologic cancer cell panel viability, ATPlite luminescence, 48 h; series mostly up to 57.5 µM. In a few lines: as §1
The subject of experiment [7] is Hek293T. Described as above. To be noted: Gynecologic cancer cell panel viability, ATPlite luminescence, 48 h, control line for the selectivity index; series mostly up to 57.5 µM. In outline:
as §1

For experiment [8], the system named is JEG-3. The experiment is described as above. To be noted: Gynecologic cancer cell panel viability, ATPlite luminescence, 48 h; series mostly up to 57.5 µM. In a few lines:
as §1

The subject of experiment [9] is OV90. The experiment is described as above. Conditions: Gynecologic cancer cell panel viability, ATPlite luminescence, 48 h; series mostly up to 57.5 µM. In a few lines: as §1
The test system of experiment [10] is PA-1. The experiment is described as above. To be noted: Gynecologic cancer cell panel viability, ATPlite luminescence, 48 h; series mostly up to 57.5 µM. In a few lines: as §1
The subject of experiment [11] is SKOV3. Described as above. Conditions: Gynecologic cancer cell panel viability, ATPlite luminescence, 48 h; series mostly up to 57.5 µM. In a few lines: as §1
Experiment [12] relates to Tov-21-G. The experiment is described as above. Conditions: Gynecologic cancer cell panel viability, ATPlite luminescence, 48 h; series mostly up to 57.5 µM. In outline:
as §1

For experiment [13], the system named is Tov112D. The description is as above. Conditions: Gynecologic cancer cell panel viability, ATPlite luminescence, 48 h; series mostly up to 57.5 µM. In outline:
as §1

Experiment [14] can be described thus: Drug repurposing screens with cells derived from glioblastoma tumor samples (AID 1345199). Also: potency is read from the fitted curve at half-maximal effect. As to activity, negative = cell killing: % is scaled to controls: 0 for no effect and ±100 for the full control effect. As to all read-outs here: nearly all actives have a fitted effect of over 40% in size. To be noted: GBM patient neurospheres viability, ATP luminescence, 48 h, tumour line A; for activity, negative = cell killing: at 46 µM (top of the series). In outline: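 Four patient lines of CD133+ GBM neurospheres were screened at several concentrations; hits were retested in those lines plus three slower-growing GBM lines, using 48-hour treatment and ATP-based viability.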

`C=C[C@H]1[C@H](O[C@@H]2O[C@H](CO)[C@@H](O)[C@H](O)[C@H]2O)OC=C2C(=O)OCC[C@]21O`: the call in experiment [1] was inactive. The Potency entry in experiment [2], in [3], in experiment [4], in [5], in experiment [6] and in [7] was “inactive” throughout. In addition, the Potency result in experiment [8], in experiment [9], in experiment [10], in experiment [11], in experiment [12] and in experiment [13] was “inactive” in each case.
Take `CC1=CC[C@]2(C(=O)O[C@@H]3O[C@H](CO[C@@H]4O[C@H](CO)[C@@H](O[C@@H]5O[C@@H](C)[C@H](O)[C@@H](O)[C@H]5O)[C@H](O)[C@H]4O)[C@@H](O)[C@H](O)[C@H]3O)CC[C@]3(C)C(CCC4[C@@]5(C)C[C@@H](O)[C@H](O)[C@@](C)(CO)C5CC[C@]43C)C2C1C` (stereo partly specified): the outcome in experiment [1] is “inactive [at 9.27 µM]”. The activity change, negative = cytotoxicity is 6.24% [at 11.6 µM] in experiment [2]; 6.14% [at 11.6 µM] in [3]; 4.37% [at 11.6 µM] in experiment [4]; 6.73% [at 11.6 µM] in experiment [5]; 3.93% [at 11.6 µM] in experiment [6]; -4.38% [at 11.6 µM] in experiment [7]. The activity change, negative = cytotoxicity was -1.63% [at 11.6 µM] in [8]; 6.64% [at 11.6 µM] in experiment [9]; 10.1% [at 11.6 µM] in experiment [10]; -2.91% [at 11.6 µM] in experiment [11]; 4.72% [at 11.6 µM] in [12]; -1.58% [at 11.6 µM] in experiment [13].
On to `COC12CC3C(C(C)C1=CC(=O)O2)C(O)C(OC(C)=O)C1C(C)(C)C(OC(C)=O)CCC31C` (stereo unspecified), for which the outcome in experiment [1] is “inactive [at 17.4 µM]”. Also, the Potency result in experiment [2], in experiment [3], in [4], in experiment [5], in experiment [6] and in experiment [7] was “inactive” throughout. Further, the Potency result in experiment [8], in experiment [9], in experiment [10], in [11], in experiment [12] and in experiment [13] was “inactive” in each case.
In the case of `COc1cc(CCc2ccccc2)c(C(=O)O)c2c1CC(C(C)(C)O)O2` (stereo unspecified), the outcome in experiment [1] was inactive. The Potency entry in [2], in experiment [3], in experiment [4], in [5], in experiment [6] and in [7] was “inactive” each time. Moreover, the Potency entry in experiment [8], in experiment [9], in experiment [10], in [11], in experiment [12] and in [13] was “inactive” throughout.
Consider `C[C@]12CC[C@@H]3c4ccc(O[C@@H]5O[C@H](C(=O)O)[C@@H](O)[C@H](O)[C@H]5O)cc4CC[C@H]3[C@@H]1CCC2=O`, for which the compound was classed as inactive in experiment [1]. In addition, the Potency result in experiment [2], in experiment [3], in experiment [4], in [5], in experiment [6] and in experiment [7] was “inactive” throughout. The Potency entry in experiment [8], in [9], in experiment [10], in experiment [11], in [12] and in experiment [13] was “inactive” each time.
Take `CC(=O)O[C@@H]1[C@@H](OC(=O)/C=C/c2ccccc2)[C@H](C)O[C@@H](O[C@H]2[C@@H]3C=CO[C@@H](O[C@@H]4O[C@H](CO)[C@@H](O)[C@H](O)[C@H]4O)[C@@H]3[C@@]3(CO)O[C@@H]23)[C@@H]1OC(C)=O`: in experiment [1], the outcome was “inactive [at 17.4 µM]”. Also, the Potency entry in experiment [2], in [3], in experiment [4], in [5], in experiment [6] and in experiment [7] was “inactive” throughout. Moreover, the Potency entry in [8], in experiment [9], in [10], in experiment [11], in experiment [12] and in experiment [13] was “inactive” in each case.
In the case of `C[C@]12C=CC(=O)C=C1CC[C@@H]1[C@@H]2[C@@H](O)C[C@@]2(C)[C@H]1CC[C@]2(O)C(=O)COC(=O)CCC(=O)O`, in experiment [14], the activity, negative = cell killing is -20.8%.
Still for that read-out and setting: under `CCC(=O)NS(=O)(=O)c1ccc(-c2c(-c3ccccc3)noc2C)cc1` stands -24%.
As for `CC[C@H]1OC(=O)C[C@@H](O)[C@H](C)[C@@H](O[C@@H]2O[C@H](C)[C@@H](O)[C@H](N(C)C)[C@H]2O)[C@@H](CCN2C[C@H](C)C[C@H](C)C2)C[C@@H](C)C(=O)/C=C/C(C)=C/[C@@H]1CO[C@@H]1O[C@H](C)[C@@H](O)[C@@H](OC)[C@H]1OC`, the Potency in experiment [14] was 22.4 µM (active).
With `Cc1nn(C)c2c1C(c1ccc(C(F)(F)F)cc1)C(C#N)=C(N)O2` (stereo unspecified), the outcome in [1] was inactive. Besides, the Potency result in experiment [2], in experiment [3], in [4], in [5], in experiment [6] and in experiment [7] was “inactive” throughout. Besides, the Potency result in [8], in [9], in experiment [10], in experiment [12] and in experiment [13] was “inactive” each time.
As to `CC(C(=O)O)C1CCC2(C)C3C(=O)C=C4C(CCC(=O)C4(C)C)C3(C)CCC12C` (stereo unspecified), the outcome in experiment [1] was “inactive [at 17.4 µM]”. The Potency result in experiment [2], in experiment [3], in [4], in [5], in experiment [6] and in experiment [7] was “inactive” each time. Also, the Potency entry in experiment [8], in experiment [9], in experiment [10], in experiment [12] and in experiment [13] was “inactive” in each case.
On to `C=C[C@@]1(C)CC(=O)C2[C@](C)(O1)[C@@H](OC(C)=O)[C@@H](O)[C@H]1C(C)(C)CCC[C@]21C` (stereo partly specified), for which the outcome in experiment [1] is “inactive [at 9.27 µM]”. Besides, the activity change, negative = cytotoxicity in [2] was 11.6% [at 11.6 µM]; in [3], 10.9% [at 11.6 µM]; in experiment [4], -3.47% [at 11.6 µM]; in experiment [5] it was 1.29% [at 11.6 µM]; in experiment [6], 4.53% [at 11.6 µM]; in [7], -0.239% [at 11.6 µM]. The activity change, negative = cytotoxicity in [8] is 7.71% [at 11.6 µM]; in [10], 5.09% [at 11.6 µM]; in experiment [12], 0.473% [at 11.6 µM]; in experiment [13], 4.2% [at 11.6 µM].

For the origin of these results see PubChem BioAssay (NCATS).
